From PubChem BioAssay (NCI)
About 83,000 compounds went through this panel and 20% of them were active in at least one assay; those are over-represented in the sample as a whole.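 Single-concentration screen, 48 h exposure, 96-well plates. Endpoint: percent growth. Below 10 = active.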 A number with no mark means an inactive call. Active and inactive are the calls of the source.

Assays:
Test in all cases: NCI-60 one-dose screen, 48 h (100 = growth as untreated, 0 = no growth, -100 = all killed)
Conditions in all cases: 10 µM
[1] = test system: DU-145 prostate
[2] = test system: K-562 leukemia
[3] = test system: MALME-3M melanoma
[4] = test system: MDA-MB-231 breast
[5] = test system: RXF 393 renal
[6] = test system: SF-268 CNS
[7] = test system: SF-295 CNS
[8] = test system: SF-539 CNS
[9] = test system: UACC-257 melanoma
[10] = test system: M14 melanoma

SMILES	growth [1]	growth [2]	growth [3]	growth [4]	growth [5]	growth [6]	growth [7]	growth [8]	growth [9]	growth [10]
COc1ccc(-c2nc(-c3nc4ccc(OC)cc4[nH]3)c3ccccn23)cc1	71.9%	25.5%	104%	83%	75.7%	57.5%	52%	90.2%	92.9%	77.5%
Cc1ccc(C(=O)O)c(N)c1C	101%	92.1%	85.7%	118%	111%	95.9%	92.6%	103%	108%	96.4%
CCCCCc1cc[n+](CC(=O)c2ccc(Cl)cc2)cc1	95.2%	90.7%	89.8%	76.6%	95.6%	84.7%	94%	93.9%	97.5%	85.9%
O=C(OCc1ncc(-c2ccc(C(F)(F)F)cc2)c(NC2CCCCCC2)n1)c1c(F)c(F)c(F)c(F)c1F	77.2%	31.9%	-14.4% (active)	81.4%	64.3%	72.5%	24.5%	96.3%	34.9%	43.7%
COc1cc(C)c2sc3ccccc3c(=O)c2c1NCCN(C)C	77.1%	-1.18% (active)	38.9%	27.9%	59.3%	61.3%	53.6%	66.7%	-22.8% (active)	24%
c1ccc(COCC[P+](c2ccccc2)(c2ccccc2)c2ccccc2)cc1	15%	3.16% (active)	4.01% (active)	5.14% (active)	29.6%	15.4%	-46% (active)	18.5%	-22.7% (active)	10.9%
COc1ccc(C2C=C(c3ccc(OC)c(OC)c3)N=C3SC=CN32)c(Br)c1 (stereo not given)	82.7%	8.77% (active)	88.7%	78%	98.5%	90.4%	74.9%	87.1%	97.3%	55.9%
CCOC(=O)CNC(=O)Nc1ccc(Oc2ccc(NC(=O)NCC(=O)OCC)cc2)cc1	112%	105%	102%	108%	91.6%	104%	93%	86.7%	96.2%	101%
Cc1ccc2c(c1)-c1cc(C)nn1-c1ccc(C#N)cc1O2	98.7%	19.7%	76.1%	61%	65%	74.4%	67.2%	69.1%	78.4%	40%
CC(=O)OCC(COC(C)=O)(COC(C)=O)COC(C)=O	103%	95.4%	94.6%	105%	104%	94.7%	103%	111%	103%	108%
COC(=O)[C@]12CC[C@@H](C)[C@H](C)[C@@H]1C1=CC[C@@H]3[C@@]4(C)C[C@@H](O)[C@H](O)[C@@](C)(CO)[C@@H]4[C@H](O)C[C@@]3(C)[C@]1(C)CC2	-82.5% (active)	-31.7% (active)	-55.9% (active)	-66.3% (active)	-81.6% (active)	-31% (active)	-78.5% (active)	-58.4% (active)	-85.1% (active)	-71.3% (active)
Cc1ccc(C)c(S(=O)(=O)NC2c3ccccc3Oc3ccccc32)c1	112%	90%	93.2%	95.2%	91.3%	95%	98.1%	97.3%	109%	101%
COc1ccc(-c2cc(/C=C3\C(=O)Nc4cc(Cl)ccc43)[nH]n2)cc1	26.4%	13.3%	29.2%	54.5%	9.94% (active)	36.5%	1.51% (active)	4.51% (active)	62.2%	35%
CC(CNC(Cc1ccccc1)c1ccccc1)NC(Cc1ccccc1)c1ccccc1 (stereo not given)	21.4%	8.06% (active)	45%	17.4%	43.7%	53.5%	61.2%	52.7%	76.9%	30.4%
CCOC(=O)Cn1nnc(-c2ccc(OCc3ccccc3F)cc2)n1	103%	53%	36.9%	104%	79.9%	82.8%	91.7%	92.4%	87.5%	75.1%
Cc1cc(C)c(/C=C2\C(=O)Nc3ccc(NC(=O)CCCCCCC(=O)NO)cc32)[nH]1	19.3%	22.7%	18.7%	12%	19.1%	22.8%	30%	15%	0.0206% (active)	18.4%
C[C@@H]1C(=O)N(C[C@H](Cc2ccccc2)NC(=O)OCc2ccccc2)[C@]1(Cc1ccccc1)C(=O)OCc1ccccc1	78.2%	26.1%	35.9%	58.8%	42.2%	52.2%	30%	64.6%	32.1%	40.7%
CCOCC[P+](c1ccccc1)(c1ccccc1)c1ccccc1	59.8%	20%	61.1%	63.5%	79.2%	61.9%	39%	56.2%	14%	60.8%
Nc1ccn([C@@H]2O[C@H](COP(=O)(O)O[C@@H]3C[C@H](n4cc(F)c(=O)[nH]c4=O)O[C@@H]3COP(=O)(O)O[C@@H]3C[C@H](n4cc(F)c(=O)[nH]c4=O)O[C@@H]3COP(=O)(O)O[C@@H]3C[C@H](n4cc(F)c(=O)[nH]c4=O)O[C@@H]3COP(=O)(O)O[C@@H]3C[C@H](n4cc(F)c(=O)[nH]c4=O)O[C@@H]3COP(=O)(O)O[C@@H]3C[C@H](n4cc(F)c(=O)[nH]c4=O)O[C@@H]3COP(=O)(O)O[C@@H]3C[C@H](n4cc(F)c(=O)[nH]c4=O)O[C@@H]3COP(=O)(O)O[C@@H]3C[C@H](n4cc(F)c(=O)[nH]c4=O)O[C@@H]3COP(=O)(O)O[C@@H]3C[C@H](n4cc(F)c(=O)[nH]c4=O)O[C@@H]3COP(=O)(O)O[C@@H]3C[C@H](n4cc(F)c(=O)[nH]c4=O)O[C@@H]3COP(=O)(O)O[C@@H]3C[C@H](n4cc(F)c(=O)[nH]c4=O)O[C@@H]3COP(=O)(O)OCCOCCOCCOCCOCCOCCO)[C@H](O)C2O)c(=O)n1 (stereo not given in full)	41.6%	53.8%	64%	91.4%	63.9%	36.8%	1.32% (active)	10.2%	44.7%	9.25% (active)
Cc1cc(C)c2nc(C)c(C)[n+]([O-])c2c1	110%	89.2%	95.6%	118%	114%	106%	101%	97.2%	84.8%	102%
CN(C)CCCN(Cc1ccccc1O)C(=S)Nc1ccc(Cl)cc1	121%	97.5%	101%	97%	93.4%	102%	94.7%	104%	101%	108%
COc1ccc(-c2nnc(SCC(=O)c3ccccc3)o2)cc1	102%	92.3%	104%	99.3%	94.2%	102%	101%	98.8%	89.4%	101%
Cc1ccc(C2C=C(c3ccc(Cl)cc3)N=C3SC=CN32)c(Br)c1 (stereo not given)	89.1%	44.9%	87.3%	90%	71.7%	92%	96.1%	89.7%	103%	94.4%
Cn1c([N+](=O)[O-])cnc1/C=C1\Oc2ccc(Br)cc2C1=O	-57.9% (active)	-0.493% (active)	-53.4% (active)	-14.8% (active)	-59% (active)	-16.9% (active)	11.2%	-59.5% (active)	-38.5% (active)	-35% (active)
CNC(=O)c1cc(Oc2ccc(NC(=O)Nc3ccc(Cl)c(OC(C)C)c3)c(F)c2)ccn1	76.8%	21.8%	38.3%	59.4%	87.6%	58.3%	33.3%	66.9%	26.9%	36.1%
Cc1noc(C)c1-c1ccc2nc(NC(=O)[C@H]3CCN(C#N)C3)cn2c1	89.7%	40.5%	75.6%	68.2%	83.4%	91.3%	97%	82.3%	82.1%	77.9%
